Data: PubChem BioAssay (EPA / NIEHS)
Records with an inconclusive call do not appear. Activity calls are given as the source filed them. Rule for the calls: active = hit-call score of the fitted dose curve at least 0.9, where 1 is the maximum; inconclusive = response in the unintended direction; inactive = score below 0.9.

Assay: Tanguay_ZF_120hpf_TRUN_legacy: (Legacy) Oregon State University Tanguay Lab 120 Hour Post-fertilization zebrafish Assay for Truncated Body (AID 2283655)
Procedure: Tanguay_ZF_120hpf_legacy is a whole embryo, multiplexed endpoint assay using zebrafish larvae exposed for 120 hours post fertilization on a 96-well plate.Tanguay_ZF_120hpf_TRUN_legacy is one of one assay component(s) measured or calculated from the Tanguay_ZF_120hpf_legacy assay. It is designed to make measurements of zebrafish development as detected with brightfield microscopy of developing zebrafish embryos.Data from the assay component Tanguay_ZF_120hpf_TRUN_legacy was analyzed into 1 assay endpoints. This assay endpoint, Tanguay_ZF_120hpf_TRUN_legacy, was analyzed in the positive analysis fitting direction relative to DMSO as the negative control and baseline of activity. Using a type of morphology reporter, gain-of-signal activity can be used to understand changes in developmentals as they relate to the whole embryo. To generalize the intended target to other relatable targets, this assay endpoint is annotated to the zebrafish development intended target family, where the subfamily is embryonic morphogenesis.
Zebrafish husbandry: Tropical 5D wild-type adult zebrafish were housed in at an approximate density of 1000 per 100 gallon tank at the Sinnhuber Aquatic Research Laboratory, Oregon State University, Corvallis, OR. Each tank was kept at standard laboratory conditions of 28C on a 14-h light/10-h dark photoperiod in fish water consisting of reverse osmosis water supplemented with a commercially available salt (Instant Ocean). Spawning funnels were placed into the tanks the night prior, and embryos were collected and staged. To increase bioavailability, the chorion was enzymatically removed using pronase (63.6mg/ml, >/= 3.5U/mg, Sigma-Aldrich: P5147) at 4 hours post fertilization (hpf) using a custom automated dechorionator.Chemical exposures: Six hpf dechorionated embryos were placed 1 embryo per well in a 96-well plate prefilled with 90 ul of EM using automated embryo placement systems (AEPS). Ten microliters of each row of dilution plate 2 was added to 2 exposure plates. The final DMSO concentration used was 0.64% (vol/vol). Thirty-two embryos were also exposed to 5uM trimethyltin chloride (positive control). Plates were sealed to prevent evaporation and foil covered to reduce light exposure and kept in a 28C incubator. Embryos were statically exposed until 120 hpf. At 24 hpf, embryos were assessed for photomotor response using a custom photomotor response analysis tool (PRAT) and for developmental toxicity endpoints (MO24: mortality at 24 hpf, DP: developmental progression, SM: spontaneous movement, and NC: notochord distortion). At 120 hpf, locomotor activity was measured using Viewpoint Zebralab and assessed for 18 endpoints. Zebrafish acquisition and analysis program (ZAAP), a custom program designed to inventory, acquire, and manage zebrafish data, was used to collect developmental endpoints as either present or absent (i.e., binary responses were recorded). If mortality occurred for an embryo (at either 24 or 120 hpf), the non-mortality endpoints were not measured.
For O=C1CCCO1, the outcome was “inactive”. In the case of C[N+](C)(C)CC1CO1 (stereo not given), the outcome is reported as “inactive”. With CCCCCOC(=O)c1ccccc1C(=O)OCCCCC the outcome was “inactive”. With CCCCCCCCCCCCCN1CC(C)OC(C)C1 (stereo not given) the outcome was “inactive”. With CN(C)C(=O)Nc1ccc(Cl)cc1 the outcome was “inactive”. In the case of Oc1ccccc1Cl, the outcome is reported as “inactive”. For CO[C@@H]1[C@H](OC(=O)NC(=O)CCl)CC[C@]2(CO2)[C@H]1[C@@]1(C)O[C@@H]1CC=C(C)C, the outcome was “inactive”. In the case of [As]#[In], the outcome is reported as “inactive”. For CCCSC(=O)N(CCC)CCC, the outcome was “inactive”. In the case of Brc1ccc(Oc2ccccc2)cc1, the outcome is reported as “inactive”. With Cc1ccc(N)c(N)c1 the outcome was “inactive”. In the case of Clc1ccc(C(c2ccc(Cl)cc2)C(Cl)(Cl)Cl)cc1, the outcome is reported as “inactive”. In the case of CC(C)COC(=O)c1ccccc1C(=O)OCC(C)C, the outcome is reported as “inactive”. With Clc1ccccc1Cl the outcome was “inactive”. With O=P(OCCCl)(OCCCl)OCCCl the outcome was “inactive”. With Nc1cc(Cl)cc(C(=O)O)c1Cl the outcome was “inactive”. For CC(O)CCO (stereo not given), the outcome was “inactive”. With ClCCOCCCl the outcome was “inactive”. In the case of Cn1cc(-c2ccccc2)c(=O)c(-c2cccc(C(F)(F)F)c2)c1, the outcome is reported as “inactive”. For c1ccc2c(c1)-c1cccc3cccc-2c13, the outcome was “inactive”. With COC(=O)c1ccccc1N the outcome was “inactive”. For CCOc1cccc(C2(N3CCN(c4ccccc4)CC3)CCC(C)CC2)c1 (stereo not given), the outcome was “inactive”. In the case of CCCCOC(=O)c1ccccc1C(=O)OCc1ccccc1, the outcome is reported as “inactive”. For [Cl-].[Cl-].[Hg+2], the AC50 was 3.83 µM (active). For O=Cc1ccco1, the outcome was “inactive”. In the case of CCCCCCCCOC(=O)c1ccc(C(=O)OCCCCCCCC)c(C(=O)OCCCCCCCC)c1, the outcome is reported as “inactive”. In the case of CCN(CC)N=O, the outcome is reported as “inactive”. For CCOC(=O)[C@]1(c2ccccc2)Oc2ccccc2[C@@H]1N, the outcome was “inactive”. In the case of CCC12COCN1COC2, the outcome is reported as “inactive”. In the case of OCCCBr, the outcome is reported as “inactive”. With Nc1ccc(Cl)cc1N the outcome was “inactive”. With Oc1ccc2ccc3cccc4ccc1c2c34 the AC50 was 46.5 µM (active). With CCC(C)c1ccc(O)cc1 (stereo not given) the outcome was “inactive”. In the case of C[C@]12C=CC3=C4CCC(=O)C=C4CC[C@H]3[C@@H]1CC[C@@H]2O, the outcome is reported as “inactive”. In the case of Clc1ccc(C(c2ccc(Cl)cc2)C(Cl)Cl)cc1, the outcome is reported as “inactive”. For CCN(CC)CCO, the outcome was “inactive”. With CCC[CH2][Sn]([Cl])([CH2]CCC)[CH2]CCC the outcome was “inactive”. For Cc1ccc(N)cc1, the outcome was “inactive”. In the case of CS(=O)(=O)NC(=O)c1cc(Oc2ccc(C(F)(F)F)cc2Cl)ccc1[N+](=O)[O-], the outcome is reported as “inactive”. With CC(C)(C)OOC(C)(C)CCC(C)(C)OOC(C)(C)C the outcome was “inactive”.
